Experimental data published in PubChem BioAssay (NCI).
This is part of a sample that, as a whole, favours compounds with a hit. Of some 83,000 tested, about 20% had one in any assay.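 Note: values are percent growth. 100 is the growth of untreated cells, values between 100 and 0 indicate rising inhibition; between -100 and 0 indicates cell death.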 Values without a mark were called inactive. Calls of active or inactive are those of the source.

Test system: A549/ATCC NSCLC
Experiment: NCI-60 one-dose screen, 48 h (100 = growth as untreated, 0 = no growth, -100 = all killed)
Settings: 10 µM
Protocol: Growth inhibition of the A549/ATCC human Non-Small Cell Lung tumor cell line is measured as a screen for anti-cancer activity. Cells are grown in 96 well plates and exposed to the test compound for 48 hours. Compounds are tested at a single concentration, which is 10^-5 M for most compounds. The reported endpoint is percent growth (GI% or GIPRCNT), where numbers from 0 - 100% represent growth inhibition, and numbers from -100% - 0 represent cell death. For example, a value of 40 represents 60% growth inhibition. A value of 0 means no net growth occurred over the course of the experiment. A value of -40 indicates 40% of cells at the beginning of the experiment died by the end of the experiment. A value of -100 means all cells are dead at the end of the experiment.
NCI-60 Human Tumor Cell Lines Screen was performed using the standard one-dose NCI protocol, which is described in more detail at https://dtp.cancer.gov/discovery_development/nci-60/default.htm.
Compounds with GIPRCNT values below 10 were considered active. Activity score was based on GIPRCNT using the following formula: […]
Score is 0 for GIPRCNT values of 100 or above, 50 for GIPRCNT values of 0, and 100 for GIPRCNT values of -100.

| SMILES | growth |
| --- | --- |
| Cc1ccc(C(=O)N/C(=C2/OCCN2C)[P+](c2ccccc2)(c2ccccc2)c2ccccc2)cc1 | 97.8% |
| CC(=O)c1cc(C(=O)N2c3ccccc3Sc3ccccc32)n2ccc(C)cc12 | 56.9% |
| O=C(CNc1nc(-c2ccccc2)cs1)Nc1ccc(Cl)cc1 | -49.8% (active) |
| C/C(=C\c1ccc(O)cc1O)c1ccc2ccc(O)cc2[o+]1 | 91.9% |
| O=C(NC(=S)N1CCN(c2ncnc3c2cnn3-c2ccccc2)CC1)c1ccc(Cl)cc1 | 54.3% |
| Cc1ccc(CNC(=O)Cc2ccc3c(c2)CN(C2CCC(=O)NC2=O)C3=O)cc1 (stereo not given) | 10.6% |
| COc1ccc2[nH]cc(/C=N/Nc3cccc(Cl)n3)c2c1 | 69.8% |
| COc1ccc(-c2cc(-c3cc(C(=O)c4ccc(Br)cc4)n4ccc(C)cc34)nc(N)c2C#N)cc1 | 93.2% |
| COc1ccccc1NCc1ccc(CO)n1-c1ccc(C)cc1 | 100% |
| O=C(CSc1nnc(-c2ccc3nc(-c4ccccc4)[nH]c3c2)o1)Nc1ccc(Br)cc1 | 66.2% |
| O=C(CNc1nc(-c2ccccc2)cs1)Nc1cccc(Cl)c1 | 38.7% |
| O=C1Nc2ccc(Cl)cc2/C1=C/c1cccc(OCc2ccccc2)c1 | 43.2% |
| CC1=C2C(=C[C@@](C)(CO)[C@@H]2O)/C(=N\N)[C@](C)(O)C12CC2 | 5.73% (active) |
| CN1CCN(c2ccc(C(=O)/C=C/c3ccc(OC(F)F)cc3)cc2)CC1 | 40.2% |
| COC1=C[C@]23CCC(=O)N2CCc2cc4c(cc2[C@@H]3[C@@H]1OC(=O)CCCC(C)C)OCO4 | 49.9% |
| Cc1ccc(/C=C/C(=O)c2ccc(NC(=O)CSc3nnc(-c4c[nH]c5ccccc45)n3-c3ccccc3)cc2)cc1 | 95.9% |
| O=C(CSc1nnc(-c2ccc3nc(-c4ccc(Cl)cc4)[nH]c3c2)o1)Nc1ccc(Cl)cc1 | -58.4% (active) |
| CN(C(=O)c1ccc(C(F)(F)F)cc1C(F)(F)F)c1sc2c(c1C#N)CCC(=O)C2 | 94.4% |
| CN1CCN(c2ccc(Nc3nc(N4CCN(S(=O)(=O)c5ccc(Cl)cc5)CC4)c4sccc4n3)cc2)CC1 | 22% |
| Cc1ccc(-c2nc(Nc3ccccc3C(=O)O)c3ccccc3n2)cc1 | 30.5% |

| SMILES | growth |
| --- | --- |
| COc1cccc(-c2nn(-c3ccccc3)cc2-c2ccnc(NCCCNC(=O)Nc3ccc(F)cc3)c2)c1 | 15.1% |
| CN1CCO/C1=C(/NC(=O)c1ccc(Cl)cc1)[P+](c1ccccc1)(c1ccccc1)c1ccccc1 | 102% |
| COc1ccc(C(C)=C(c2ccc(OCCCN(C)C)cc2)c2ccc(OCCCN(C)C)cc2)cc1 | -92.5% (active) |
| CN1CCN(Cc2ccc(NC(=O)c3cncc(C#Cc4cnc5ccc(N[C@@H]6CCOC6)nn45)c3)cc2C(F)(F)F)CC1 | -56% (active) |
| CC(=O)Nc1ccc(-n2cnc3cc(-c4ccc(NS(C)(=O)=O)cc4)ccc32)cc1 | 57% |
| C=C[C@H]1[C@H](O[C@@H]2OC(CO)[C@@H](O)[C@H](O)C2OC(=O)c2c(O)cc(O)cc2-c2cccc(O)c2)OC=C2C(=O)OCC[C@H]21 (stereo not given in full) | 95.3% |
| O=C(NO)c1ccc(CNC(=O)[C@H]2Cc3c([nH]c4ccccc34)[C@H](c3ccc(Cl)cc3)N2)cc1 | 24.5% |
| CN1CCN(c2ccc(Nc3nc(NCCCNC(=O)c4ccccc4)c4sccc4n3)cc2)CC1 | 72.5% |
| COc1cc2c3c(n(CCCN4CCOCC4)c(=O)c2cc1OC)-c1nc2c(cc1C3=O)OCO2 | 19% |
| N#Cc1c(Cl)nc(SCc2ccc(F)cc2)nc1-c1ccc(F)cc1 | 91.6% |
| CCN1CCN(c2ccc(NC(=O)Nc3ccc(-c4cc(C(=O)NC)c5ncccc5n4)cc3)cc2C(F)(F)F)CC1 | -88.4% (active) |
| Cc1ccc(C(C)C)cc1NC(=O)c1ccccc1N(C)C | 82.2% |
| O=c1[nH]c2ccc(Cl)cc2cc1CSc1ccc(Nc2nccc(-c3ccc(Cl)cc3)n2)cc1 | -41.8% (active) |
| CCOC(=O)C1=C(N)N(c2ccc(C)cc2)C2=C(C(=O)CC(C)(C)C2)C1c1ccccc1OC (stereo not given) | 107% |
| COc1ccc([C@H]2C(C(=O)c3ccc(Cl)cc3)C3(N[C@@H]2c2ccccc2)C(=O)Nc2ccc(Cl)cc23)cc1 (stereo not given in full) | 18.2% |
| O=c1[nH]c2ccccc2cc1CSc1ccc(Nc2nccc(-c3ccc4c(c3)OCO4)n2)cc1 | 76.7% |
| CC(=O)c1ccc(Nc2nc(SC(C)C)nc(-c3ccccc3)c2C#N)cc1 | 57.3% |
| COc1cc(/C=C/C(=O)c2cc(OC)c(OC)c(OC)c2)ccc1Oc1nc(Nc2ccc(F)cc2)nc(N(C)C)n1 | -48.3% (active) |
| Cc1ccc(CSc2nc(Cl)c(C#N)c(-c3ccc(F)cc3)n2)cc1 | 66.5% |
| CSc1nc(-c2cccc(C)c2)c2cc(-c3ccccc3)n(C)c2n1 | 26.8% |
